# Only a selection was taken, and hits are over-represented in it overall.
# GFP derepression: epigenetic GFP locus derepression in mouse cells. 68,000 compounds, 0.09% hits. AID 597. Potency, µM (series often up to 46.1 µM), for the others: top-dose GFP derepression (activation). mouse C127i GFP locus derepression, cytometry, 30 h; note: % of control where 0% means no effect
#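 Derepression screen: silenced CMV-GFP reporter in murine C127i cells, 30 h compound incubation at 37 C, washed cells imaged by laser-scanning cytometer to enumerate GFP-expressing objects of 20 to 120 um.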
# IkB signaling: inhibitors of IkB signaling in ABC-DLBCL cells; ABC-DLBCL IkBa-CBG/CBR dual luciferase ratio, 4 h; response scale: scaled: untreated 0%, proteasome inhibitor 100%; Potency, µM (top dose mostly 57.1 µM), for inactives: top-dose IkBa stabilization activation; 110,000 compounds, 0.04% hits; active = well fitted curve in the direction sought with a large enough effect in the signal ratio, not every such curve was filed as active; inconclusive = small, poorly fitted or top-dose-only effect, or a change in a side signal; the % refers to the signal ratio;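 note: potency is the fitted concentration of half-maximal effect; the direction sought is a rising ratio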
#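 In this assay, an IκBα–CBG68 fusion accumulates when IKK-driven degradation is blocked; native CBR normalizes for cell number. OCI-Ly3 cells were treated 4 h with compound and doxycycline, then green and red light read after Chroma-Glo addition.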
# ERK AVP inh: blocks ERK signaling stimulated by vasopressin. HEK293-V1b, vasopressin-stimulated pERK AlphaScreen. Potency, µM (top dose mostly 57.5 µM), without a hit: top-dose activity, negative = inhibition, actives largely listed as inhibitors. 72,000 compounds, 0.99% hits. AID 995; note: potency is the fitted concentration of half-maximal effect; % is set by controls: 0 for no effect and ±100 for the full control effect; nearly all actives have a fitted effect of over 55% in size
#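 Overnight-seeded V1b-HEK293 cells in 1% FBS got compound, then vasopressin (25 nM final, 5 min, 37C), then lysis buffer. AlphaScreen detection of phospho-ERK; activity normalized to basal and full-stimulation controls.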
# HBB splice mod: alters splicing of the hemoglobin beta chain | 65,000 compounds, 0.06% hits | HBB splicing reporter cell assay, activation; EGFP reporter with mutant IVS2-654 intron; response scale: normalised to 500 nM splice-correcting PNA | Potency, µM (series often up to 46.1 µM), for inactives: at the highest dose activation, usual class: activators; note: potency is the fitted concentration of half-maximal effect; 0% is about no effect
#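 Compounds were applied for 2 days to HeLa EGFP-654 cells, 500/well in Optimem with 2% FCS. The reporter's EGFP is disrupted by mis-splicing of beta-globin intron IVS2-654. Readout: summed well GFP fluorescence from 488 nm laser scanning; reference was 500 nM antisense […] 654 PNA.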
# CRE-bla Fsk: CRE-bla signaling modulation under forskolin stimulation. AID 662. 71,000 compounds, 2.5% hits. Potency, µM (series often up to 38.2 µM), inactives show at the top dose activity change, negative = inhibition, hits mostly activators. CHO CRE-bla reporter (cAMP response element driving beta-lactamase), forskolin EC10, beta-lactamase ratio; active = well fitted activation curve with a large enough effect in the signal ratio, with a control signal flat, not every such curve was filed as active; inconclusive = small, poorly fitted or top-dose-only effect, or effect the other way, or a change in a side signal; the % refers to the signal ratio; note: potency is the fitted concentration of half-maximal effect; % of control where 0% means no effect
#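 CRE-bla CHO cells stimulated with EC10 NKH 477 (water-soluble forskolin) and compound titrations, 3 h at 37C; beta-lactamase read with CCF4 after 2 h at room temperature. Activity from 460/530 nm emission ratio, AC50 values for positive or negative modulation.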
# * marks the source's active call; other numbers are inactive results; u = inconclusive; x = not tested or not shown; [ ] = dose if it differs, or a comment. Unless noted, calls come from the whole dose curve; as a rule, active = well fitted curve in the direction sought with a large enough effect; inconclusive = small, poorly fitted or top-dose-only effect, or another doubt; inactive = no such curve, though single readings can be large; an effect the other way counts as inactive or inconclusive.
SMILES,GFP derepression,IkB signaling,ERK AVP inh,HBB splice mod,CRE-bla Fsk
CCOC(=O)c1c(C)nc2c3ccccc3ccn12,-3%,-1%,u,-1%,7.9µM*
C[C@@H]1C(=O)O[C@H]2[C@@H](O)[C@@]34[C@H]5C[C@H](C(C)(C)C)[C@@]36[C@H](OC(=O)[C@@H]6O)O[C@@]4(C(=O)O5)[C@@]12O,0%[9.22 µM],0%[11.4 µM],x,x,u
Cc1cc2oc3c(c(=O)c2cc1C)C(c1cccc(Br)c1)N(Cc1ccco1)C3=O (configuration not stated),2%,7%,15%,5%[0.369 µM],-4%
COCCCn1c2nc3ccccc3nc2c2c(=O)n(-c3ccccc3OC)cnc21,0%,-1%,3%,-1%[57.5 µM],4µM*
Cc1cccc2cc(CN(Cc3ccco3)S(=O)(=O)c3ccc4c(c3)OCCO4)c(=O)[nH]c12,-1%,u,10µM*,0%[57.5 µM],-7%
Cc1nn(-c2ccccn2)c2nc(-c3cccs3)cc(C(=O)N3CCOCC3)c12,-3%,0%,-26%,-1%,3.2µM*
CCn1nc(NC(=O)c2ccncc2)c2cc3ccccc3nc21,-2%,3%,-24%,3%[0.369 µM],6.3µM*
CCCSc1ncnc2c1oc1ccccc12,11%,-2%,14%,1%,u
CC(C)c1ccc(-c2noc(SCC(=O)N(C)c3ccc(F)cc3)n2)cc1,x,4%,x,x,x
CCOC(=O)c1c(C)n(C)c2ccc(OCC(O)Cn3nc(C)cc3C)cc12 (configuration not stated),3%,0%,-21%,0%,13µM*
CC(=O)N1CCc2cc(S(=O)(=O)NC(Cc3ccccc3)C(=O)Nc3cccc(C)c3)ccc21 (configuration not stated),x,3%,x,x,x
N#CC(C#N)=c1ccc2c(c1)NC1(CCCCC1)N=2,-2%,u,16µM*,0%[57.5 µM],u
C=C1CC[C@@H](O)C/C1=C/C=C1\CCC[C@]2(C)[C@@H]1CC[C@H]2[C@@H](C)/C=C\[C@@H](C)C(C)C,-2%[9.22 µM],2%[11.4 µM],x,x,u
COc1ccc(CCN(C)CCCN2CCc3cc(OC)c(OC)cc3CC2=O)cc1OC,x,x,10%,0%,x
Cc1cccc(Cn2cnc3c(nnn3Cc3ccccc3F)c2=O)c1,-2%,1%,-2%,1%,1.3µM*
COc1ccc(OC)c(-c2cc(C(=O)N3CCCc4ccccc43)no2)c1,0%,u,9%,1%,3.2µM*
CCOc1ccccc1NC(=O)CSc1ncnc2c1oc1ccccc12,4%,5%,14%,0%,0.63µM*
C[C@]12CC[C@H]3c4ccc(O)cc4CC[C@@H]3[C@H]1CC[C@@H]2OP(=O)(O)O,11%[9.22 µM],0%[11.4 µM],-9%[11.5 µM],1%[9.22 µM],-2%[7.6 µM]
Cc1ccc(NC(=O)Cn2nnc(-c3nc(-c4ccncc4)no3)c2N)c(C)c1,x,-1%,x,x,x
Cc1cccc(-c2cc3nc4c(c(N5CCC6(CC5)OCCO6)n3n2)CCCC4)c1,4%,u,-29%,0%[57.5 µM],u
Cc1cc(-c2ccc(S(=O)(=O)Nc3cc(Cl)ccc3C)s2)on1,x,4%,x,x,x
COc1ccc(OC)c(C2CC(=O)c3c([nH]c(C(=O)OC4CCC(C)CC4)c3C)C2)c1 (configuration not stated),x,-3%,x,x,x
O=C1c2ccccc2C(Nc2ccc3c(c2)OCO3)N1Cc1ccco1 (configuration not stated),-4%,-3%,25µM*,0%,5%
CC1Cc2nc(SCC(=O)Nc3nccs3)n(Cc3ccccc3)c(=O)c2S1 (configuration not stated),x,0%,x,1%,13µM*
Cc1cc(C)nc(SC2=CS(=O)(=O)c3ccccc32)n1,0%,u,-3%,1%,-10%
SMILES,GFP derepression,IkB signaling,ERK AVP inh,HBB splice mod,CRE-bla Fsk
Cc1nc(SCn2nnc3ccccc3c2=O)nc(C)c1C,1%,1%,-14%,-1%,13µM*
CCCCc1nn2c(=O)cc(COC(=O)c3ccccc3NC(=O)c3cccs3)nc2s1,x,1%,x,x,x
COc1cccc(-c2nccc(NCc3ccccc3)n2)c1,-2%[9.22 µM],-1%[11.4 µM],10µM*,-1%,-6%
CCOC(=O)c1oc2ccccc2c1NC(=O)c1ccccc1OC,11%,2%,-3%,-2%,2µM*
CCOC(=O)c1c(NC(=O)c2nn(CC)cc2Br)sc(C)c1C,5%,2%,-12%,0%,3.2µM*
COc1ccc(NC(=O)c2cc3nc(-c4ccc(Cl)c(Cl)c4)cc(C(F)(F)F)n3n2)c(OC)c1,x,3%,x,x,x
CCOCCn1c(SCCCc2ccccc2)nc2c1c(=O)[nH]c(=O)n2C,-5%,-2%,2%,x,4%
CC1CCN(c2oc(-c3ccc(COc4ccccc4)o3)nc2C#N)CC1,x,0%,x,x,x
O=C(Cn1cnnn1)OCC(=O)c1ccc(Cl)s1,-2%,u,-13%,13µM*,u
COCCN(CCOC)Cc1c(O)ccc2c3c(c(=O)oc12)CCC3,-4%,-5%,-10%,1%,13µM*
CCOC(=O)c1c(NC(=O)c2nn(CC)cc2Br)c(C#N)nn1-c1ccccc1,-3%,u,-10%,-1%,7.9µM*
Cc1oc(-c2ccc(C(=O)Nc3ccccc3F)cc2)nc1COc1ccccc1,x,-4%,x,x,x
CCc1nn(CC(=O)NC(C)c2ccccc2)c(=O)c2cc3sccc3n12 (configuration not stated),x,-1%,x,x,x
Cc1ccc(Nc2c3c(nc4nncn24)CCC3)cc1C,x,0%,x,x,x
Cc1ccc2nc3c(cc(C#N)c(=O)n3CCN3CCOCC3)c(=O)n2c1,0%,-1%,7%,-4%[57.5 µM],u
O=C(CSc1ncnc2c1oc1ccccc12)Nc1cccc(Cl)c1,-2%,1%,7%,-3%[1.84 µM],u
CCOc1ccc(CCNC(=O)CCc2c(C)nc3c4c(C)cc(C)nc4nn3c2C)cc1,x,1%,x,x,x
COCCn1nnnc1C(c1ccc(C)cc1)N1CCN(Cc2ccc3c(c2)OCO3)CC1 (configuration not stated),-1%,0%,-2%,0%[57.5 µM],0%
Cc1ccnc(SCC(=O)Nc2oc(-c3ccccc3)c(-c3ccccc3)c2C#N)n1,0%,5%,-19%,-2%,10µM*
O=C(CCn1nc(-c2ccc(Cl)cc2)ccc1=O)N1CCN(c2ccccn2)CC1,0%,2%,-29%,5%,4µM*

# Screening results from PubChem BioAssay.
